Measured values from PubChem BioAssay (Tox21).
Inconclusive results are not listed. Active and inactive are the calls of the source. Unless noted, the call rests on the fitted dose curve; in most records, active means well fitted curve in the direction sought with a large enough effect in the repeat runs; inconclusive means weak or mixed curves; inactive means no such curve, though single readings can be large; an effect the other way counts as inactive or inconclusive.

How the values were obtained:
[1] = qHTS assay to identify small molecule agonists of the sonic hedgehog signaling (Shh) pathway (AID 1259368; calls by dose curve;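 further: NIH/3T3-derived 3T3Gli1-Luc cells carrying a stable Gli1-driven firefly luciferase reporter; series mostly up to about 92 µM; nearly all actives have a fitted effect of over 15% in size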)
Procedure, shortened: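 Luminescent signal was taken as a measure of Gli1-controlled luciferase expression in stably transfected NIH/3T3-derived cells that had been treated for 24 hr with compounds delivered in DMSO.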

[2] = target: Estrogen receptor beta (Homo sapiens) (UniProt Q92731); test: qHTS assay to identify small molecule agonists of the estrogen receptor beta (ER-beta) signaling pathway (AID 1259377; active means well fitted activation curve with a large enough effect in the signal ratio in the repeat runs, not every such curve was filed as active; the % refers to the signal ratio)
Procedure, shortened: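 In HEK293T cells bearing a UAS-beta-lactamase reporter under ER-beta control, DMSO-delivered compounds were incubated for 16 hr at 37C. Activity was detected as fluorescence 2 hours after LiveBLAzer B/G FRET substrate addition.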

[3] = target: Estrogen receptor beta (Homo sapiens) (UniProt Q92731); test: qHTS assay to identify small molecule antagonists of the estrogen receptor beta (ER-beta) signaling pathway (AID 1259378; active means well fitted inhibition curve with a large enough effect in the signal ratio in the repeat runs, not every such curve was filed as active; the % refers to the signal ratio)
Procedure, shortened: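 ER-beta-UAS-bla HEK293T cells in 2% charcoal-stripped FBS medium treated with compound plus 1nM final 17-beta-estradiol for 16 hr at 37C. Beta-lactamase reporter read by FRET substrate fluorescence after 2 hours at room temperature.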

[4] = qHTS assay to identify small molecule agonists of the androgen receptor (AR) signaling pathway in the presence of an antagonist - cell viability counter screen (AID 1259379); further: nearly all actives have a fitted effect of over 25% in size; further: potency means the concentration at half of the fitted maximal effect;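 on activity change, negative = cytotoxicity: MDA-kb2 human breast cancer cells carrying an MMTV luciferase reporter; series mostly up to about 92 µM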
Procedure, shortened: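 In MDA-kb2 cells (human breast carcinoma, MMTV-luciferase), compounds at 15 concentrations plus 3.0uM nilutamide; 16 hr, 37C, 0% CO2; CellTiter-Fluor fluorescence read for viability.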

[5] = qHTS assay to identify small molecule agonists of the estrogen receptor beta (ER-beta) signaling pathway - cell viability counter screen (AID 1259380); further: nearly all actives have a fitted effect of over 30% in size; further: potency means the concentration at half of the fitted maximal effect
Procedure, shortened: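 Viability of ER-beta-UAS-bla HEK293T cells was determined by CellTiter-Glo luminescence following 16 hr treatment with test compounds at 37C.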

[6] = qHTS assay to identify small molecule antagonists of the estrogen receptor beta (ER-beta) signaling pathway - cell viability counter screen (AID 1259382); further: nearly all actives have a fitted effect of over 55% in size; further: potency means the concentration at half of the fitted maximal effect; on activity change, negative = cytotoxicity: series mostly up to about 92 µM
Procedure, shortened: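 Tox21 10K library tested in qHTS format on ER-beta-bla HEK293T cells stimulated with 1nM E2; 16 hr treatment at 37C. Same-well CellTiter-Glo luminescence served as the cell viability measure.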

[7] = target: Estrogen receptor (Homo sapiens) (UniProt P03372); test: qHTS assay to identify small molecule agonists of the estrogen receptor alpha (ER-alpha) signaling pathway in the presence of an antagonist (AID 1259383; calls by dose curve; further: top concentration of the series differs between compounds; nearly all actives have a fitted effect of over 15% in size)
Procedure, shortened: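 In VM7Luc4E2 cells, 4,000 per well, compounds at 15 concentrations were co-incubated 22hr at 37C with 10.0nM final ICI-182,780. Luminescence from the stably transfected 4×ERE-luciferase reporter was recorded 30min after ONE-Glo addition.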

[8] = qHTS assay to identify small molecule agonists or antagonists of the thyroid stimulating hormone receptor (TSHR) signaling pathway - wild type cell line counter screen (AID 1259384; calls by dose curve)
Procedure, shortened: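 Wild-type Hek293 cells, 800/well, 18 h at 37C, then compound with Ro20-1724 for 30 min RT. cAMP by HTRF (cAMP-d2/anti-cAMP cryptate), 1 h RT, fluorescence read. 15 concentrations, triplicates.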

[9] = target: Thyrotropin receptor (Homo sapiens) (UniProt P16473); test: qHTS assay to identify small molecule antagonists of the thyroid stimulating hormone receptor (TSHR) signaling pathway (AID 1259385; calls by dose curve; further: nearly all actives have a fitted effect of over 20% in size; further: potency means the concentration at half of the fitted maximal effect)
Procedure, shortened: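 TSHR-HEK293 cells (800/well) plated 18 h, then compounds with Ro20-1724 and TSH at 1.5 ng/mL final, 30 min at room temperature. cAMP quantified by HTRF (cAMP-d2/anti-cAMP-cryptate, 1 h); 15 concentrations in triplicate.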

[10] = qHTS assay to identify small molecule agonists of the estrogen receptor alpha (ER-alpha) signaling pathway in the presence of an antagonist - cell viability counter screen (AID 1259386);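 further: cells exposed to compounds for 22 h at 37 °C before the viability read; nearly all actives have a fitted effect of over 30% in size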; further: potency means the concentration at half of the fitted maximal effect; on activity change, negative = cytotoxicity: series mostly up to about 92 µM
Procedure, shortened: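 Fluorescent CellTiter-Fluor viability signal from VM7Luc4E2 cells, with the reagent added during the final hour of a 22hr compound exposure at 37C in the presence of 10.0nM ICI-182,780.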

[11] = target: Progesterone receptor (Homo sapiens) (UniProt P06401); test: qHTS assay to identify small molecule agonists of the progesterone receptor (PR) signaling pathway (AID 1346784; calls by dose curve; further: nearly all actives have a fitted effect of over 30% in size; further: potency means the concentration at half of the fitted maximal effect)
Procedure, shortened: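 Using charcoal-stripped serum (2%) to limit endogenous steroids, PR-UAS-bla HEK 293T cells received compounds for 16 hr at 37C after 6 hr plating; beta-lactamase FRET fluorescence was recorded following 2 hr substrate loading at room temperature.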

[12] = target: Progesterone receptor (Homo sapiens) (UniProt P06401); test: qHTS assay to identify small molecule antagonists of the progesterone receptor (PR) signaling pathway (AID 1346795; active means well fitted inhibition curve with a large enough effect in the signal ratio in the repeat runs, not every such curve was filed as active; the % refers to the signal ratio; further: potency means the concentration at half of the fitted maximal effect)
Procedure, shortened: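 Inhibition of R5020-induced (1 nM final) beta-lactamase reporter signal in PR-UAS-bla HEK293T cells was scored by FRET fluorescence after overnight (16 hr) compound treatment.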

[13] = qHTS assay to identify small molecule antagonists of the progesterone receptor (PR) signaling pathway - cell viability counter screen (AID 1346798); further: nearly all actives have a fitted effect of over 50% in size; further: potency means the concentration at half of the fitted maximal effect; on activity change, negative = cytotoxicity: series mostly up to about 92 µM
Procedure, shortened: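 ATP content as viability readout: CellTiter-Glo luminescence, 30 min room temperature, in PR-UAS-bla HEK293T cells after 16 hr compound/R5020 treatment at 37C and 5% CO2.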

[14] = qHTS assay to identify small molecule antagonists of the TGF-beta/Smad signaling pathway - cell viability counter screen (AID 1346824); further: nearly all actives have a fitted effect of over 50% in size
Procedure, shortened: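 SBE-bla HEK 293T cells, incubated overnight, then compound plus 0.25 ng/mL TGF-beta1 (stock added) for 5 hr at 37 C. Viability was read in the same wells by CellTiter-Glo luminescence after 30 min at room temperature.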

[15] = qHTS assay to identify small molecule agonists of the TGF-beta/Smad signaling pathway - cell viability counter screen (AID 1346829); further: top concentration of the series differs between compounds; nearly all actives have a fitted effect of over 45% in size
Procedure, shortened: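 CellTiter-Glo luminescence readout; SBE-bla HEK 293T cells, overnight plating, compound 5 hr at 37 C/5% CO2, then bla substrate 2 hr RT, then CellTiter-Glo 30 min RT.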

[16] = qHTS assay to identify small molecule agonists of the TGF-beta/Smad signaling pathway (AID 1346859; active means well fitted activation curve with a large enough effect in the signal ratio in the repeat runs, not every such curve was filed as active; the % refers to the signal ratio; further: series mostly up to about 77 µM)
Procedure, shortened: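 Stable Smad binding element-beta-lactamase HEK 293T cells; 5 hr compound exposure at 37 C under 5% CO2; 2 hr room-temperature substrate step; fluorescence excited at 405 nm, collected at 460 nm and 530 nm.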

[17] = target: Thyrotropin-releasing hormone receptor (Homo sapiens) (UniProt P34981); test: qHTS assay to identify small molecule antagonists of the thyrotropin-releasing hormone receptor (TRHR) signaling pathway (AID 1346877; active means well fitted inhibition curve with a large enough effect in the repeat runs, not every such curve was filed as active; further: series mostly up to about 51 µM)
Procedure, shortened: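 In this cell-based calcium flux format, HEK293 cells expressing TRHR received test compound for 5 min before the agonist TRH (1 nM final). Dye loading lasted 2 h at 37 °C.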

[18] = qHTS assay to identify small molecule agonists of the progesterone receptor (PR) signaling pathway - cell viability counter screen (AID 1346799; calls by dose curve; further: nearly all actives have a fitted effect of over 45% in size; further: potency means the concentration at half of the fitted maximal effect)
Procedure, shortened: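 Cytotoxicity in PR-bla HEK293T cells: 16 h compound, 37C; CellTiter-Glo added post-FRET read; luminescence after 30 min RT.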
On the % scale 0 is the no-effect control and ±100 the full control effect.

Estrogen receptor (Homo sapiens), sequence (P03372 whole entry, looked up): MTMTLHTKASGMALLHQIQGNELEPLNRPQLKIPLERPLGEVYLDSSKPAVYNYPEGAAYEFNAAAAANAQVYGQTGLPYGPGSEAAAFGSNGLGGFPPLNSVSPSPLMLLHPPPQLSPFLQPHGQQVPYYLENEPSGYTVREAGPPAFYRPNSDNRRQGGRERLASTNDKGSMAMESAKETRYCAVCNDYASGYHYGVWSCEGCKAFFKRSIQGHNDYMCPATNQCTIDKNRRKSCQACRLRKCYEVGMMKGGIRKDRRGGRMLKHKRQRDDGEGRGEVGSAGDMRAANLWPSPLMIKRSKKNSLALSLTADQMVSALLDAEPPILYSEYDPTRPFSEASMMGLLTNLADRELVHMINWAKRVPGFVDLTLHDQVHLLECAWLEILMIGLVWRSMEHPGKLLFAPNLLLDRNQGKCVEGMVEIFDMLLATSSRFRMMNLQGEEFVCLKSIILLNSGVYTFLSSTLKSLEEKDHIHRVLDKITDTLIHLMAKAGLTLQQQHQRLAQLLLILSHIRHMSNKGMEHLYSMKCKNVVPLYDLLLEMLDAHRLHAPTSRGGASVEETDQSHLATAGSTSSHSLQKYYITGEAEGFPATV
Progesterone receptor (Homo sapiens), sequence (P06401 whole entry, looked up): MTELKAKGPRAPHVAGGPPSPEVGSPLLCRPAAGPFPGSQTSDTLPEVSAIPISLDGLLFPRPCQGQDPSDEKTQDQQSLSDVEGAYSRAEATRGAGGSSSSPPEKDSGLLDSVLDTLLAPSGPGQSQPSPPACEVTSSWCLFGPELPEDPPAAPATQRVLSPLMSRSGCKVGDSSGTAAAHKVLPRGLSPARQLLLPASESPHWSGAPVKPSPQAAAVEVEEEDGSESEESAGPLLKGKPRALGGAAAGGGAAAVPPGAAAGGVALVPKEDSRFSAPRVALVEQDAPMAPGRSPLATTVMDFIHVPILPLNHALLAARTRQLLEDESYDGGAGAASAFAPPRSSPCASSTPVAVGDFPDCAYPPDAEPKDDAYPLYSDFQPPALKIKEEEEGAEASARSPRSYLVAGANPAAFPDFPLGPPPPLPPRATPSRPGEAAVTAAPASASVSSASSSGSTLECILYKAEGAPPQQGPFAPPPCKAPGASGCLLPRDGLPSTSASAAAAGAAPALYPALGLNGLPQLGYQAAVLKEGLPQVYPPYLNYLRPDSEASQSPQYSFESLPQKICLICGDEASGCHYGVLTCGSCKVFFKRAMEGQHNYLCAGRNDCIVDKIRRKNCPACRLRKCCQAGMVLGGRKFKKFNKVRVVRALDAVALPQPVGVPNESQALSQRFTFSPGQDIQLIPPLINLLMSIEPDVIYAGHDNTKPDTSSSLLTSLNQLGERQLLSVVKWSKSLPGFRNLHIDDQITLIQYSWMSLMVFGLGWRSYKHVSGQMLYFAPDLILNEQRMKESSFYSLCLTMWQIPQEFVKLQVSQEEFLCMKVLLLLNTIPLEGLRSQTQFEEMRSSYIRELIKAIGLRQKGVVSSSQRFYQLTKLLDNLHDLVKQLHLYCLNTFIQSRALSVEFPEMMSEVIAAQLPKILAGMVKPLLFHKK
Thyrotropin receptor (Homo sapiens), sequence (P16473 whole entry, looked up): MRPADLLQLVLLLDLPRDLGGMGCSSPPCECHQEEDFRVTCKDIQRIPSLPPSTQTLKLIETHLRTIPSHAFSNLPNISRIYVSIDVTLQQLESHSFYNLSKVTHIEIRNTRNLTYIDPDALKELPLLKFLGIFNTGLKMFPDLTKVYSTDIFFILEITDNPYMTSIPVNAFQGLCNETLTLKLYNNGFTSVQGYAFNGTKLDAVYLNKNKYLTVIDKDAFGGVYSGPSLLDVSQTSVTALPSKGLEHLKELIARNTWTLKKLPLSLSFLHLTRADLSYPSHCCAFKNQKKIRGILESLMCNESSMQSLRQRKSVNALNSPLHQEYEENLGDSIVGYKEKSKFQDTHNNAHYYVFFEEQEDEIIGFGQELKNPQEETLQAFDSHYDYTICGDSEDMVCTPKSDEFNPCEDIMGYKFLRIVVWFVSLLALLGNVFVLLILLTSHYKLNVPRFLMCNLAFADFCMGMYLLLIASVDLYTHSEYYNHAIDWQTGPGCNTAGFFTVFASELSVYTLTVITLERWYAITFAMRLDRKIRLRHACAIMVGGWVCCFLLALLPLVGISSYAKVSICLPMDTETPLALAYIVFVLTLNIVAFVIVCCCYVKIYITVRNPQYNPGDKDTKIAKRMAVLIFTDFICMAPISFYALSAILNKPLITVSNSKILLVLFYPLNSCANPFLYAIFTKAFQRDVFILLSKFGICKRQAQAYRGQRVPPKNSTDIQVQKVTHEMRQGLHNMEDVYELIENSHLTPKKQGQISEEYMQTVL
Estrogen receptor beta (Homo sapiens), sequence (Q92731 whole entry, looked up): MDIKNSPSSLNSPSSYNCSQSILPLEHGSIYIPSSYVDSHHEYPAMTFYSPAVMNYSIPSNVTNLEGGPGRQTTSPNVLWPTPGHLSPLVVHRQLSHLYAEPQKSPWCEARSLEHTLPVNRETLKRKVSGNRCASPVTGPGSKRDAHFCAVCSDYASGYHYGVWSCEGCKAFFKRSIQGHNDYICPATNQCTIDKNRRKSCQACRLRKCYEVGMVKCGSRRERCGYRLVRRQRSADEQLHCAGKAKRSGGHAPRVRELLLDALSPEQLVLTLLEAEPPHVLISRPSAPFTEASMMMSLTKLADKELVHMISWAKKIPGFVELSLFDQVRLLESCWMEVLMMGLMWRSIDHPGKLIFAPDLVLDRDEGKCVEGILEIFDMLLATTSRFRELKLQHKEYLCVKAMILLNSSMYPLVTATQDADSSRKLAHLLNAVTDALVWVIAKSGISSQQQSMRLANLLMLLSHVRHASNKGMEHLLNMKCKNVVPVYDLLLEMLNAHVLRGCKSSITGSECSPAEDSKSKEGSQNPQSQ
Thyrotropin-releasing hormone receptor (Homo sapiens), sequence (P34981 whole entry, looked up): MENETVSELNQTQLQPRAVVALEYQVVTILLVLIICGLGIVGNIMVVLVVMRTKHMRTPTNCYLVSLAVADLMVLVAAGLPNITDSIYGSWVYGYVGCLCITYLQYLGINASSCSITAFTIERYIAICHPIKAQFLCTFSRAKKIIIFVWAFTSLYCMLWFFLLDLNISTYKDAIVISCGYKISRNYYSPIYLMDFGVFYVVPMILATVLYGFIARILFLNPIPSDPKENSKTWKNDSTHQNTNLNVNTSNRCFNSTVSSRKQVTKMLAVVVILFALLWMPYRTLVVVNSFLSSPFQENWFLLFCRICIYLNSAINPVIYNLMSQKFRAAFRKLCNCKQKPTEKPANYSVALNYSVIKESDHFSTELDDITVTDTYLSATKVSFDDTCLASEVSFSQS

Cc1cc(O)c(C(C)C)cc1Cl
inactive: Potency [1] | Potency [2] | Potency [3] | Potency [4] | Potency [5] | Potency [6] | Potency [7] | outcome [8] | Potency [9] | Potency [10] | Potency [11] | Potency [12] | Potency [13] | outcome [14] | outcome [15] | outcome [16] | outcome [17]

CCOC(=N)CC(=O)OCC
active: Potency [13] 17.2 µM
inactive: Potency [1] | Potency [2] | Potency [3] | Potency [4] | Potency [7] | outcome [8] | Potency [9] | Potency [10] | outcome [14] | outcome [15] | outcome [16] | outcome [17]

CC[C@@H]([C@H](C)O)n1ncn(-c2ccc(N3CCN(c4ccc(OC[C@@H]5CO[C@@](Cn6cncn6)(c6ccc(F)cc6F)C5)cc4)CC3)cc2)c1=O
active: Potency [4] 11.9 µM | Potency [5] 4.22 µM | Potency [6] 9.44 µM | Potency [9] 29.8 µM | Potency [13] 16.8 µM | Potency [18] 16.8 µM
inactive: Potency [1] | Potency [2] | outcome [8] | Potency [10] | Potency [11] | outcome [16] | outcome [17]

O=C1OCCN1/N=C/c1ccc([N+](=O)[O-])o1
inactive: Potency [1] | Potency [2] | Potency [3] | Potency [4] | Potency [5] | Potency [6] | Potency [7] | outcome [8] | Potency [9] | Potency [10] | Potency [11] | Potency [12] | Potency [13] | Potency [18] | outcome [14] | outcome [15] | outcome [16] | outcome [17]

C[C@]12CCC(=O)C=C1C=C[C@@H]1[C@@H]2CC[C@@]2(C)[C@H]1CC[C@@]21CCC(=O)O1
active: Potency [11] 1.68 µM
inactive: Potency [1] | Potency [2] | Potency [4] | Potency [5] | Potency [6] | Potency [7] | outcome [8] | Potency [9] | Potency [10] | outcome [14] | outcome [15] | outcome [17]

C[C@@H]1C[C@H]2[C@@H]3CCC4=CC(=O)C=C[C@]4(C)[C@@]3(F)[C@@H](O)C[C@]2(C)[C@H]1C(=O)CO
inactive: Potency [1] | Potency [2] | Potency [3] | Potency [4] | Potency [6] | outcome [8] | Potency [9] | Potency [10] | Potency [12] | Potency [13] | outcome [14] | outcome [15] | outcome [16] | outcome [17]

O=C(CS)OCCOC(=O)CS
inactive: Potency [1] | Potency [2] | Potency [4] | Potency [6] | outcome [8] | Potency [9] | Potency [10] | Potency [11] | Potency [12] | Potency [18] | outcome [14] | outcome [15] | outcome [16] | outcome [17]
active: Potency [5] 30.6 µM

CCCCCCCCCCCCCCCCBr
inactive: activity change [1] -0.182% [at 18.9 µM, hits give high values] | activation [2] 0.819% [at 19 µM] | activity, negative = inhibition [3] 8% [at 19 µM] | activity change, negative = cytotoxicity [4] 1.54% [at 19 µM] | activity change, negative = cytotoxicity [5] 2.84% [at 19 µM] | activity change, negative = cytotoxicity [6] -0.0957% [at 19 µM] | cAMP activity change [8] -0.461% [at 18.9 µM] | activity change, negative = inhibition [9] -0.923% [at 19 µM] | activation [11] 1.24% [at 19 µM] | activity change, negative = inhibition [12] -0.513% [at 18.9 µM] | activity change, negative = cytotoxicity [13] 0.653% [at 18.9 µM] | activity change, negative = cytotoxicity [18] 9.85% [at 19 µM] | viability change, negative = cytotoxic [14] -3.09% [at 15.8 µM] | activity change, negative = cytotoxicity [15] -1.12% [at 15.8 µM] | activation [16] -2.16% [at 15.8 µM]

CCc1cccc(N(C)C(N)=Nc2cccc3ccccc23)c1
active: Potency [5] 2.66 µM
inactive: Potency [1] | Potency [2] | Potency [3] | Potency [4] | Potency [6] | outcome [8] | Potency [10] | Potency [11] | Potency [12] | Potency [13] | Potency [18] | outcome [14] | outcome [15] | outcome [16]

COc1ccccc1N=Nc1c(S(=O)(=O)O)cc2cc(S(=O)(=O)O)cc(NC(C)=O)c2c1O
inactive: Potency [1] | Potency [2] | Potency [5] | Potency [6] | Potency [11] | Potency [12] | Potency [13] | Potency [18] | outcome [14] | outcome [15] | outcome [16] | outcome [17]
active: Potency [4] 25.7 µM | Potency [10] 22.9 µM

COc1ccc(CCC(=O)c2c(O)cc(O[C@@H]3O[C@H](CO)[C@@H](O)[C@H](O)[C@H]3O[C@@H]3O[C@@H](C)[C@H](O)[C@@H](O)[C@H]3O)cc2O)cc1O
inactive: Potency [1] | Potency [2] | Potency [3] | Potency [4] | Potency [5] | Potency [6] | Potency [7] | outcome [8] | Potency [9] | Potency [12] | Potency [13] | Potency [18] | outcome [14] | outcome [15] | outcome [16]

CC(C)OCC1CO1 (stereo not drawn)
inactive: Potency [1] | Potency [2] | Potency [4] | Potency [5] | Potency [6] | Potency [7] | Potency [11] | outcome [14] | outcome [15] | outcome [16] | outcome [17]

C=CC(C)(O)CCCC(C)CCCC(C)CCCC(C)C (stereo not drawn)
inactive: Potency [1] | Potency [2] | Potency [3] | Potency [4] | Potency [5] | Potency [6] | Potency [7] | outcome [8] | Potency [9] | Potency [10] | Potency [12] | Potency [13] | outcome [14] | outcome [15] | outcome [16] | outcome [17]
active: Potency [11] 13.6 µM

Cc1ccc(S(=O)(=O)NC2CCCCC2)cc1
active: Potency [12] 27.1 µM
inactive: Potency [1] | Potency [2] | Potency [3] | Potency [4] | Potency [5] | Potency [6] | Potency [7] | outcome [8] | Potency [9] | Potency [11] | outcome [14] | outcome [15] | outcome [16] | outcome [17]

Cc1nc2ccccc2s1
inactive: Potency [1] | Potency [2] | Potency [3] | Potency [4] | Potency [5] | Potency [6] | Potency [7] | outcome [8] | Potency [9] | Potency [10] | Potency [11] | Potency [12] | Potency [13] | Potency [18] | outcome [14] | outcome [15] | outcome [16]

CC(CCc1ccc2c(c1)OCO2)NN (stereo not drawn)
inactive: Potency [1] | Potency [2] | Potency [3] | Potency [4] | Potency [5] | Potency [6] | Potency [7] | outcome [8] | Potency [9] | Potency [10] | Potency [12] | Potency [13] | Potency [18] | outcome [14] | outcome [15] | outcome [16]
